This is a sample that favours compounds with a hit; in the whole collection about 10% have one here.
JMJD2A Tudor inh = blocks the human JMJD2A Tudor domain; O75164; AlphaScreen JMJD2A-Tudor / H3K4me3 peptide binding; Potency, µM (highest dose often 114 µM), usual class: inhibitors; 390,000 compounds, 4.4% hits; also: nearly all actives have a fitted effect of over 50% in size
G9a block = G9a (human) methyltransferase inhibition | Q96KQ7 | G9a H3K9 monomethylation, AlphaScreen, 2 h | Potency, µM (doses to about 102 µM), usual class: inhibitors | 350,000 compounds, 8.8% hits; also: nearly all actives have a fitted effect of over 75% in size
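Quantitative HTS format: methyltransferase activity on a biotin-tagged H3K9 peptide is measured by AlphaScreen, using a rabbit anti-monomethyl-H3K9 antibody with streptavidin donor and anti-IgG acceptor beads. Final levels are 20 nM enzyme, 500 nM peptide, 20 uM SAM; 2 h RT.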
BAZ2B block = BAZ2B (human) inhibition. Q9UIF8. AlphaScreen BAZ2B-H3K14Ac peptide displacement. Potency, µM (doses to about 114 µM), usual class: inhibitors. 360,000 compounds, 4.4% hits. AID 504333; also: nearly all actives have a fitted effect of over 60% in size
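Compounds, titrated to a top concentration of 110 uM, were incubated 30 min at room temperature with preformed BAZ2B/acetyl-K14 H3 peptide complex (50 nM each). Proximity signal was measured by AlphaScreen after 20 min with beads.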
GLS inh = blocks human kidney-isoform glutaminase activity. GLS enzymatic activity, qHTS titration. Potency, µM (doses to about 45.5 µM), usual class: inhibitors. 410,000 compounds, 0.21% hits
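hKGA; 45 mM KH2PO4 pH 8.2 + 0.02% Tween-20; cpd via pin tool; 1 mM Gln soln; GluOx/HRP/Amplex Red; RT 30 min; fluor. t0 & final.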
HP1b chromo inh = blocks HP1-beta chromodomain binding to methylated histone tails | P83916 | AlphaScreen HP1-beta / biotin-H3K9me3 peptide binding | Potency, µM (series often up to 114 µM), usual class: inhibitors | 390,000 compounds, 0.56% hits | AID 540317; also: nearly all actives have a fitted effect of over 70% in size
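AlphaScreen: HP1-beta (50 nM) preformed 30 min with biotin-H3(1-18)K9me3 peptide (50 nM) in PBS pH 7.4, 0.01% Tween-20. Compound added for 30 min at RT, then streptavidin donor/nickel chelate acceptor beads (10 ug/mL) for 30 min.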
Hits are given with their value; i = inactive; ? = inconclusive; nt = no result shown; ! = a repeat was not active; [ ] = another dose, or the depositor's remark. Calls follow the shape of the dose curve; as a rule, active = well fitted curve in the direction sought with a large enough effect; inconclusive = small, poorly fitted or top-dose-only effect, or another doubt; inactive = no such curve, though single readings can be large; an effect the other way counts as inactive or inconclusive.

SMILES	JMJD2A Tudor inh	G9a block	BAZ2B block	GLS inh	HP1b chromo inh
CC1CCN(C(=O)/C(=C\c2ccco2)NC(=O)c2ccccc2)CC1	i	50µM	i	i	i
OB(O)c1ccc(Br)cc1	i	nt	nt	nt	i
COc1cc(N(C(C)=O)c2ccc(O)c(C(=O)O)c2)c2ncccc2c1	nt	nt	nt	i	nt
O=C1SC(SCc2ccccc2Cl)=N/C1=C\c1ccc(C(=O)O)cc1	i	40µM	i	?	i
Cc1cccc(Cc2cnc(NC(=O)CN3C(=O)/C(=C/c4ccccc4)SC3=S)s2)c1	i	40µM	?	i	?
COc1ccccc1C(=O)Nc1ccc2c(c1)nc1n2CCN(C2CCCCC2)C1	?	32µM	i	i	i
S=c1[nH]nc(C2CCCCC2)n1/N=C/C(Cl)=C\c1ccccc1	?	25µM	i	i	i
Cc1nc(NC(=O)c2ccccc2)sc1C	i	i[0.501 µM]	i	i	i
CC(=O)NC1=C(N(C)C2CCS(=O)(=O)C2)C(=O)c2ccccc2C1=O (configuration not stated)	i	7.9µM	i	i	i
Oc1ccc2ccccc2c1C=NCc1ccccc1	?	28µM	i	i	i
CCN(CC)CCNC(=O)CCCCn1c(=S)[nH]c2c([nH]c3ccc(OC)cc32)c1=O	3.98µM	12.6µM	?	i	?
COCCN(C)C(=O)CC1C(=O)NCCN1CC(c1ccccc1)c1ccccc1 (configuration not stated)	i	i	i	i	i
COc1ccc(/C=C/C(=O)NCC2COc3ccccc3O2)cc1OC (configuration not stated)	i	i	i	i	i
CCNc1ccc(Br)cc(C(=O)/C=C/c2ccccc2Cl)c1=O	44.7µM	nt	nt	i	i
CN1c2ccccc2C(=O)NC1c1ccc(Cl)cc1 (configuration not stated)	i	45µM	i	i	i
Cn1c(SCc2nc3ccccc3[nH]2)nnc1-c1cnccn1	i	i	i	i	i
COc1ccc(C(=O)NNC(=O)CCCCC(=O)NNC(=O)c2ccc(OC)cc2)cc1	i	?	nt	i	i
Cc1ccn(-c2ccc(NC(=O)c3cccs3)cc2)n1	i	71µM	i	i	i
COn1cnnc1-c1ccccc1	i	13µM	i	i	i
Cc1ccc(C(=O)OCC(=O)Nc2c(C)nn(-c3ccccc3)c2C)c(O)c1	nt	nt	nt	i	nt
Cc1ccccc1NS(=O)(=O)c1nnc(NC(=O)c2ccco2)s1	?	?	i	i	?
CC1(C(=O)NCc2ccco2)Cc2c(-c3cccc(C(N)=O)c3)ccnc2O1 (configuration not stated)	nt	nt	nt	i	nt
Cc1cccc(NC(=O)Cn2c(=O)n(CC3CCC(C(=O)NCCc4ccccc4)CC3)c(=O)c3ccccc32)c1 (configuration not stated)	i	i	i	i	i
CCc1ccc(NC(=O)CSc2nc3nc(C)cc(C)n3n2)cc1	i	i	i	i	i
CC(C)=C[C@H]1C[C@H](C)[C@H]2CC[C@H](C)c3c(O[C@@H]4OC[C@@H](O)[C@H](O)C4O)c(O)c(C)c1c32 (some centres not stated)	?	nt	nt	i	i
SMILES	JMJD2A Tudor inh	G9a block	BAZ2B block	GLS inh	HP1b chromo inh
COCCCN1C(=O)C(=O)/C(=C(/O)c2ccc(OC(C)C)cc2)C1c1ccc(O)c(OC)c1 (configuration not stated)	50.1µM	56.2µM	i	i	i
COc1cc2c(cc1OC)-c1cc(NC3CCCCCCC3)nc(=O)n1CC2	i	45µM	i	i	i
O=C(CC1SC(=Nc2ccccc2)N(CCO)C1=O)Nc1ccccc1 (configuration not stated)	i	nt	i	i	i
CCCOc1ccc(-c2nc(C#N)c(N3CCN(CC)CC3)o2)cc1	?	?	40µM	i	50µM
N#Cc1ccc(C23OCCN2CCn2nc4ccccc4c23)cc1 (configuration not stated)	i	nt	nt	i	i
O=C(NNCS(=O)(=O)O)c1ccncc1	nt	i[12.7 µM]	nt	i	nt
COc1ccc2nc(NC(=O)C3CCN(S(=O)(=O)c4cccs4)CC3)sc2c1	100µM	i	i	i	i
COc1ccc(-c2csc3ncnc(N4CCN(c5ccccc5Cl)CC4)c23)cc1	i	i	i	i	i
Oc1ccccc1C(=S)N1CCCCCC1	i	?	i	i	i
CCOC(=O)C1=C(C)N(c2ccc(C)c(C)c2)C(=O)/C1=C\c1ccco1	32µM	35µM	32µM	i	i
Cc1ccc(C)c(Cn2nnc(C(=O)NCc3ccccc3)c2N)c1	i	i	i	i	i
CCN(CC)CCc1nc(-c2ccccc2)no1	40µM	13µM!	i	i	i
O=C(CN1C(=O)CCSc2ccc(S(=O)(=O)N3CCOCC3)cc21)Nc1ccccc1Cl	i	i	?	i	i
O=[N+]([O-])c1ccc(S(=O)(=O)N/N=C/c2cccs2)cc1	i	?	i	i	?
COc1cc(C2C(C#N)=C(SC)NC3=C2C(=O)CCC3)ccc1O (configuration not stated)	i	?	i	i	i
O=C(COC(=O)CCc1ccccc1)NC1CCS(=O)(=O)C1 (configuration not stated)	i	50.1µM	i	i	i
O=S1(=O)NC(CC2=CCCCC2)C2CCCCC2O1 (configuration not stated)	i	nt	i	i	i
CC(=O)NC(Cc1c[nH]c2ccccc12)C(=O)NCc1ccco1 (configuration not stated)	i	i	i	i	i
Cc1ccc([C@@H]2CC(=O)[C@@H]3CN(S(=O)(=O)c4ccccc4C)[C@H](c4ccc(Cl)cc4)C[C@@H]3N2S(=O)(=O)c2ccc(C)cc2)cc1	nt	nt	nt	i	nt
CCOc1cc(CNc2ccc3[nH]c(=O)[nH]c3c2)ccc1OCC(=O)NC(C)(C)C	i	5µM	i	i	i
COC1CCN(C(=O)c2ccc3oc(Cc4ccc(Cl)cc4)nc3c2)CC1	i	i	i	i	i
COc1ccc(Cl)cc1NC(=O)Cn1ccn(Cc2ccc(C)cc2)c(=O)c1=O	i	?	i	i	i
Cc1nc(CC(=O)N/N=C/c2ccc(OCC(=O)O)cc2)cs1	i	i	?	i	i
Nc1c(C(=O)Nc2cccc(Cl)c2)sc2nc3c(cc12)CN(Cc1ccccc1)CC3	i	?	i	i	i
COCCNC(=O)CSc1nc2nn(-c3ccccc3)c(=O)c-2c2n1CCCCC2	56µM	i	i	i	i
SMILES	JMJD2A Tudor inh	G9a block	BAZ2B block	GLS inh	HP1b chromo inh
O=C(CCc1ccccc1)NNC(=O)COc1ccc(Br)cc1	20µM	i	i	i	50µM
Cc1nn(C)c(C)c1CCNC(=O)Nc1cccc(Cl)c1C	i	i	i	i	i
NC(=S)Nc1cccc2cnccc12	i	i	i	i	i
COc1ccc(N(CC(=O)N2CCN(c3ccc(F)cc3)CC2)S(=O)(=O)c2c(C)nn(C)c2C)cc1	i	i	nt	i	i
CN(C)CCNC(=O)COc1ccc(C23CC4CC(CC(C4)C2)C3)cc1	i	50.1µM	i	i	i
COc1cccc(NC(=O)C(=O)NCCCn2ccnc2)c1	i	i	79µM	i	i
COc1ccc(-n2c3c(cc(-c4nc(-c5ccc(Cl)cc5)cs4)c2=O)C(=O)CC(C)(C)C3)cc1	i	4.5µM	?	i	i
Cc1ccc(NC(=O)CN(C)C(=O)Cn2cc(C(F)(F)F)ccc2=O)cc1	i	i	i	i	i

Compound activity as filed in PubChem.
